# Screening data as filed in PubChem BioAssay.
# RE007 growth inh = less growth of the S. pombe RE007 Vpr strain. S. pombe RE007 Vpr strain, BacTiter-Glo ATP luminescence, 24 h. Potency, µM (doses to about 92.2 µM), without a hit: at the highest dose activity change, negative = less growth, most hits filed as inhibitors. hit rate 0.21% among 360,000; active means well fitted falling curve with a large enough effect; inconclusive means small, poorly fitted or top-dose-only effect; inactive means no such curve, though single readings can be large or run the other way; further: potency means the concentration at half of the fitted maximal effect; on the % scale 0 is the no-effect control and ±100 the full control effect; nearly all actives have a fitted effect of over 50% in size
#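 Fission yeast strain RE007, carrying one chromosomally integrated HIV-1 vpr copy, was seeded at OD 0.01 in PMG+AL medium with 23 nL pinned compound. After 24 h at 30 °C and 99% humidity, viability was read by BacTiter-Glo luminescence.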
# Shiga toxin inh = blocks Shiga toxin action in Vero cells. Vero cells, Shiga toxin protein synthesis inhibition reporter. inhibition, % at 38.7 µM. hit rate 9.2% among 290,000. AID 2315; in the data active means inhibition mostly above about 28%, no sharp cut-off; inactive means mostly below about 43%; further: 0% is about no effect
# Tb PYK inh = inhibitors of Trypanosoma brucei pyruvate kinase | TbPYK enzyme, Kinase-Glo Plus ATP luminescence, 45 min | Potency, µM (top dose mostly 76.8 µM), for the others: at the highest dose activity, negative = inhibition, most hits filed as inhibitors | hit rate 0.12% among 410,000 | AID 624173; further: potency means the concentration at half of the fitted maximal effect; on the % scale 0 is the no-effect control and ±100 the full control effect; nearly all actives have a fitted effect of over 50% in size
#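 ADP (130 uM final) triggers the TbPYK reaction after compound addition; incubation is 45 min at room temperature. Kinase-Glo Plus is then added and luminescence imaged. Normalized data are fitted to concentration-effect curves.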
# LmPK inhibitor = LmPK (Leishmania mexicana) enzyme inhibition. hit rate 0.37% among 290,000. Q27686. purified LmPK, Kinase-Glo ATP luminescence, 1 h. Potency, µM (highest dose often 57.5 µM), inactives show at the highest dose activity change, negative = inhibition, most hits filed as inhibitors; further: potency means the concentration at half of the fitted maximal effect; on the % scale 0 is the no-effect control and ±100 the full control effect
#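 Purified LmPK (0.1 nM) converted ADP (0.1 mM) to ATP with PEP (0.5 mM) in imidazole buffer pH 7.2 with KCl and MgCl2, 1 h at room temperature. ATP was read by Kinase-Glo luminescence; data normalized to uninhibited and no-enzyme controls.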
# Giardia FBPA inh = inhibitors of Giardia lamblia fructose-1,6-bisphosphate aldolase. A8B2U2. purified Giardia FBPA. Potency, µM (highest dose often 59.6 µM), inactives show at the highest dose activity, negative = inhibition, most hits filed as inhibitors. hit rate 0.71% among 290,000. AID 2451; further: potency means the concentration at half of the fitted maximal effect; on the % scale 0 is the no-effect control and ±100 the full control effect; nearly all actives have a fitted effect of over 55% in size
# Target sequence (A8B2U2 whole entry, looked up): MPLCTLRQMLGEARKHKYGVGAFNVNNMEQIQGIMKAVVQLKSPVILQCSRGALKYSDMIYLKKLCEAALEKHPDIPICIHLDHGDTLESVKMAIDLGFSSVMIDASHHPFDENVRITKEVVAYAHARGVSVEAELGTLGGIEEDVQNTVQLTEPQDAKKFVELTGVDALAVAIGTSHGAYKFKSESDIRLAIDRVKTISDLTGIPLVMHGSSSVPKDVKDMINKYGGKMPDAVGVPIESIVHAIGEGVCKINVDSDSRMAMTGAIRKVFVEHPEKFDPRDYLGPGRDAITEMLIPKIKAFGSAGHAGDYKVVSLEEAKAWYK
#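 40 nM FBPA preincubated 10 min at RT with compound (up to 57.5 uM final), then substrate plus GAPDH/TPI/NAD/arsenate coupling and diaphorase/resazurin added. Fluorescence read after 20 min at RT, 525/598 nm.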
# Cycloheximide cs = counter-screen for Shiga toxin inhibitors: cycloheximide protein synthesis inhibition; cell reporter, cycloheximide protein synthesis inhibition counterscreen; max response, %; hit rate 12% among 300,000; in the data active means max response mostly above about 13%, no sharp cut-off; inactive means mostly below about 14%; further: read at 38.3 µM for the half of the compounds with a filed dose; 0% is about no effect
# Active calls of the source: *; ? = inconclusive; . = no result shown; + = active, no number; [ ] = dose if it differs, or a comment. Shown is part of a subset that was picked to be rich in hits. Unless noted, the call rests on the fitted dose curve; in most records, active means well fitted curve in the direction sought with a large enough effect; inconclusive means small, poorly fitted or top-dose-only effect, or another doubt; inactive means no such curve, though single readings can be large; an effect the other way counts as inactive or inconclusive.
SMILES,RE007 growth inh,Shiga toxin inh,Tb PYK inh,LmPK inhibitor,Giardia FBPA inh,Cycloheximide cs
Cc1ccc(-c2cc(C(=O)N/N=C/c3ccccc3)n[nH]2)o1,-7%,82*,3%,-4%,-3%,25*
CC1(C(=O)Nc2ccc3c(c2)OCO3)CC1(Cl)Cl (centres undefined),17%,29*,0%,-11%,7%,16*
O=C(Nc1ccc(NC(=O)c2ccco2)cc1)c1ccc2c(c1)OCO2,3%,12,6%,-17%,1%,1
CCCCCc1ccc(-c2cn(Cc3ccc(C)cc3)nn2)cc1,-7%,12,-3%,-2%,-12%,8
CCc1ccc2[nH]c(=O)c(C(c3nnnn3CCOC)N3CCN(c4ccc(F)cc4)CC3)cc2c1 (centres undefined),-6%,18,7%,0%,-28%,2
COc1ccc2nc(SCC(=O)N3CCNC3=O)[nH]c2c1,-7%,79*,-3%,-7%,1%,48*
COc1ccc(CCn2c(=N)c(C(=O)NCc3ccco3)cc3c(=O)n4ccccc4nc32)cc1OC,3%,.,-2%,.,.,.
Cc1c(C(=O)NCCO)[n+](=O)c2ccccc2n1[O-],.,.,-5%,.,.,.
Cc1cc(C)cc(NC(=O)Cn2c3ncccc3c(=O)n2-c2ccc(C)c(C)c2)c1,.,.,0%,.,.,.
CCOC(=O)c1cccc(NS(=O)(=O)c2ccc(-c3cnc(C4CC4)o3)cc2)c1,.,.,3%,.,.,.
C=CCNc1nc(N)c(C(=O)c2ccc3c(c2)OCO3)s1,15%,87*,2%,4%,-20%,26*
CS(=O)(=O)c1ncc(Cl)c(C(=O)Nc2ccc(N3CCOCC3)cc2)n1,-16%,67*,-4%,3%,-23%,60*
Clc1ccccc1Cn1nnc(-c2ccccc2)n1,3%,105*,-3%,2%,5%,53*
Cc1noc(C)c1CSCC(=O)Oc1ccc(N(C)S(=O)(=O)c2ccc(Cl)cc2)cc1,-16%,.,-7%,.,.,.
CCOc1ccccc1NC(=O)Cn1ncc2c(=O)oc3ccc(C)cc3c21,.,.,-6%,.,.,.
O=C(N/N=C/c1cccc(O)c1)c1ccccc1O,-10%,68*,6%,?,-4%,49*
CC1=C(C(=O)OC2CCCC2)C(c2ccccc2Cl)CC(=O)N1 (centres undefined),.,.,-3%,.,.,.
C/C(=N\NC(=O)Cn1ccc(C(F)(F)F)n1)c1ccc2c(c1)OCO2,-3%,28,-4%,1%,-5%,7
COc1cccc(/C=N/Nc2ncnc(N)c2[N+](=O)[O-])c1OC,2%,73*,-2%,-23%,-6%,35*
CC1=C(C(=O)OC2CCCCCC2)C(c2ccc(C)o2)C2=C(CCCC2=O)N1 (centres undefined),-10%,+,1%,2%,-4%,9
O=Nc1c2cc(-c3ccccc3)[nH]nc-2c2ccccc12,?,101*,?,?,-1%,37*
Cc1cnc(C(=O)Nc2ccc(F)c(F)c2)cn1,-13%,55*,2%,-18%,13%,21*
CCOc1ccccc1NC(=O)CN(C)S(=O)(=O)c1ccc2nc(C)sc2c1,.,.,0%,.,.,.
O=C(NNC(=O)c1cccs1)c1ccc(Cl)cc1,11%,24,-4%,-3%,1%,19*
O=C(COC(=O)CNC(=O)c1cccc([N+](=O)[O-])c1)Nc1nc2ccccc2s1,.,33,-1%,-1%,9%,15*
SMILES,RE007 growth inh,Shiga toxin inh,Tb PYK inh,LmPK inhibitor,Giardia FBPA inh,Cycloheximide cs
COc1ccc(F)cc1-c1cc(NC=O)c2ncc(-c3cccc(C(F)(F)F)c3)n2c1,0%,.,1%,.,.,.
COc1ccccc1CCNS(=O)(=O)c1ccc(N2CCCCS2(=O)=O)cc1,.,.,3%,.,.,.
COc1ccc(-c2coc3cc(OC(C)=O)c(OC)cc3c2=O)cc1,8%,.,3%,.,.,.
Cn1c(SCc2nc3ccccc3s2)nnc1-c1cccs1,4%,66*,-13%,0%,-15%,60*
O=C(O)c1cc2c(ccc3ccccc32)oc1=O,.,-13,.,-2%,10%,-4
O=C(COc1ccc(Cl)cc1Cl)OCC(=O)c1ccc[nH]1,-12%,.,-3%,.,.,.
CC1=NN(c2ccccc2)C(c2ccco2)C1 (centres undefined),13%,.,5%,.,.,.
Cc1nc2sc(C(N)=O)c(N)c2c(-c2ccc(Br)cc2)c1C(=O)Nc1ccc(Cl)cc1,.,.,2%,.,.,.
CC(C)(C)C(=O)Nc1cccc(C(=O)OCc2cc(=O)n3nc(C4CC4)sc3n2)c1,.,.,-3%,.,.,.
Cc1cccc(CS(=O)(=O)c2ncc(Cl)c(C(=O)NCc3ccccc3)n2)c1,-5%,38*,8%,-9%,.,24*
O=C(CN1C(=O)C2C3C=CC(C3)C2C1=O)NCCc1ccccc1 (centres undefined),?,10,?,2%,8%,15*
N/C(=N\OC(=O)COc1ccccc1)c1ccc(Cl)cc1,22%,14,6%,-1%,4%,-1
Cc1cc(C(=O)N/N=C/c2ccc(O)c(O)c2O)c(C)n1-c1ccccc1,13%,73*,10%,-3%,16µM*,54*
c1ccc(N=Nc2cn[nH]c2-c2ccco2)cc1,-16%,28,2%,8%,4%,25
CO/N=C\CC(=O)Nc1ccc(Cl)cc1Cl,10%,46,-17%,1%,15%,21*
CC(=O)c1ccc(OCc2cc(C(=O)NCC3CCCCO3)no2)cc1 (centres undefined),11%,46*,-5%,-4%,-15%,25*
O=C(CSCC(=O)N1CCOCC1)Nc1nc(-c2ccccc2)cs1,5%,84*,-4%,1%,-1%,35*
CC(=O)OCC1OC(C#Cc2ccc(Cl)cc2)C=CC1OC(C)=O (centres undefined),.,.,.,.,1%[12.9 µM],.
O/N=C/c1ccc(OCc2ccccc2)c(Cl)c1,-28%,76*,5%,-8%,13%,37*
CCCn1c(N)c(N(CCOC)C(=O)CSc2c(Cl)cccc2Cl)c(=O)[nH]c1=O,4%,.,-9%,.,.,.
O=C(CC1N=C2c3ccccc3N=C(SCc3ccc(Cl)cc3)N2C1=O)NCc1ccco1 (centres undefined),-10%,24,1%,4%,-5%,20*
Cc1ccc(NC(=O)Cn2cnc3sc(C)c(S(=O)(=O)N4CCN(c5ncccn5)CC4)c3c2=O)cc1F,.,.,-2%,.,.,.
